Among the data in paper PMC8384837, “Expanding the binding specificity for RNA recognition by a PUF domain” are binding signal values, retold here.

What all share (experiment): yeast three-hybrid, YBZ-1, SC-Leu-His + 0.5 mM 3-AT, 4 days
Holding throughout (conditions): tags: N-Gal4 AD-HA kept; label: inside an RPR1-promoter hybrid RNA with tandem MS2 sites; ssRNA

For one assay, the target named is PUM1 PUF domain R8-NWR (Homo sapiens, UniProt Q14671 828-1176, Y1123W;Q1126R). Summed up:
(§1)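 Pumilio-1 PUF domain libraries, randomized at the three base-contacting residues of each repeat, were co-expressed with matching RNA elements from a centromeric plasmid in strain YBZ-1, which carries a LexA–MS2 coat fusion and a HIS3 reporter. Transformants grew for four days on SC-Leu (input) or on SC-Leu-His + 0.5 mM 3-AT (selection), and the repeat regions were PCR-amplified and Illumina-sequenced. The interaction score is the log change in variant frequency from input to selection. That logarithm is base 2, with a pseudocount of 1 where a variant was absent.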

The next assay concerns the target PUM1 PUF domain R3-CRC (Homo sapiens, UniProt Q14671 828-1176, Q939C). Summed up:
as §1

Another assay deals with T1, PUM1 PUF domain R6-VWS (Homo sapiens, UniProt Q14671 828-1176, N1043V;Y1044W;Q1047S).
T1 sequence: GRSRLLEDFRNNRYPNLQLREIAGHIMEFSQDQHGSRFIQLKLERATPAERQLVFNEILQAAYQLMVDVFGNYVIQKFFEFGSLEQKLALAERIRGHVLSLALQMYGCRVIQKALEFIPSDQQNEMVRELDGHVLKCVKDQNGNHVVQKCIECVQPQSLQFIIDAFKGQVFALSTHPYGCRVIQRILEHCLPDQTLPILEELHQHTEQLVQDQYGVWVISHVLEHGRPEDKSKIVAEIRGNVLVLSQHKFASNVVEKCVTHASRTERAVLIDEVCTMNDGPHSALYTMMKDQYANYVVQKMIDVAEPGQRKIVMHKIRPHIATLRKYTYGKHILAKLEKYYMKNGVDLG
The gist of the method: as §1

A further assay concerns the target PUM1 PUF domain R5-KHI (Homo sapiens, UniProt Q14671 828-1176, C1007K;R1008H;Q1011I). Summed up: as §1
In another assay the target is PUM1 PUF domain R4-VPS (Homo sapiens, UniProt Q14671 828-1176, N971V;H972P;Q975S). The gist of the method: as §1
The next assay addresses PUM1 PUF domain R4-SNS (Homo sapiens, UniProt Q14671 828-1176, N971S;H972N;Q975S). Summed up:
as §1

The target in a further assay is PUM1 PUF domain R4-VCA (Homo sapiens, UniProt Q14671 828-1176, N971V;H972C;Q975A). The gist of the method: as §1
The target of the next assay is PUM1 PUF domain R5-NAR (Homo sapiens, UniProt Q14671 828-1176, C1007N;R1008A;Q1011R). The gist of the method: as §1
The next assay deals with PUM1 PUF domain R5-KTC (Homo sapiens, UniProt Q14671 828-1176, C1007K;R1008T;Q1011C). The gist of the method:
as §1

The next assay concerns the target T2, PUM1 PUF domain R6-LWK (Homo sapiens, UniProt Q14671 828-1176, N1043L;Y1044W;Q1047K).
T2 sequence: T1 sequence with V216L, S220K
Summed up: as §1

Positions count from the first letter of the chain named.

On to “GGCUAGAACUAGUGGAUCCCCCGGCGCCCGGCGGCUCGAGCCCGGGUAAGCGUAAAUAGUCUGCAUGCCGCCGGGCGCCAUGCCUGCAGGUCGACUCUAGAAAACAUG”, for which the binding signal with PUM1 PUF domain R8-NWR is 3.79 log2 enrichment (interaction score).
As to “GGCUAGAACUAGUGGAUCCCCCGGCGCCCGGCGGCUCGAGCCCGGGUAAGUGUAAUUAGUCUGCAUGCCGCCGGGCGCCAUGCCUGCAGGUCGACUCUAGAAAACAUG”, the binding signal with PUM1 PUF domain R3-CRC was 2.22 log2 enrichment (interaction score).
For the sequence “GGCUAGAACUAGUGGAUCCCCCGGCGCCCGGCGGCUCGAGCCCGGGUAAGUGAAAAUAGUCUGCAUGCCGCCGGGCGCCAUGCCUGCAGGUCGACUCUAGAAAACAUG”, in the assay with PUM1 PUF domain R6-VWS, the binding signal was 7.2 log2 enrichment (interaction score).
On to “GGCUAGAACUAGUGGAUCCCCCGGCGCCCGGCGGCUCGAGCCCGGGUAAGUGUGAAUAGUCUGCAUGCCGCCGGGCGCCAUGCCUGCAGGUCGACUCUAGAAAACAUG”, for which the binding signal with PUM1 PUF domain R5-KHI is 4.47 log2 enrichment (interaction score).
Take “GGCUAGAACUAGUGGAUCCCCCGGCGCCCGGCGGCUCGAGCCCGGGUAAGUGUAUAUAGUCUGCAUGCCGCCGGGCGCCAUGCCUGCAGGUCGACUCUAGAAAACAUG”: the binding signal with PUM1 PUF domain R4-VPS is 2.93 log2 enrichment (interaction score); with PUM1 PUF domain R4-SNS, 2.15 log2 enrichment (interaction score); with PUM1 PUF domain R4-VCA, 2.82 log2 enrichment (interaction score).
Consider “GGCUAGAACUAGUGGAUCCCCCGGCGCCCGGCGGCUCGAGCCCGGGUAAGUGUACAUAGUCUGCAUGCCGCCGGGCGCCAUGCCUGCAGGUCGACUCUAGAAAACAUG”, for which the binding signal with PUM1 PUF domain R4-VPS was 2.28 log2 enrichment (interaction score); in the assay with PUM1 PUF domain R4-SNS, 0.99 log2 enrichment (interaction score).
Turning to “GGCUAGAACUAGUGGAUCCCCCGGCGCCCGGCGGCUCGAGCCCGGGUAAGUGUAAGUAGUCUGCAUGCCGCCGGGCGCCAUGCCUGCAGGUCGACUCUAGAAAACAUG”, in the assay with PUM1 PUF domain R3-CRC, the binding signal is 2.62 log2 enrichment (interaction score).
In the case of “GGCUAGAACUAGUGGAUCCCCCGGCGCCCGGCGGCUCGAGCCCGGGUAAGUGUCAAUAGUCUGCAUGCCGCCGGGCGCCAUGCCUGCAGGUCGACUCUAGAAAACAUG”, the binding signal in the assay with PUM1 PUF domain R5-NAR was 4.29 log2 enrichment (interaction score); with PUM1 PUF domain R5-KTC, 4.69 log2 enrichment (interaction score).
For “GGCUAGAACUAGUGGAUCCCCCGGCGCCCGGCGGCUCGAGCCCGGGUAAGUGUAAAUAGUCUGCAUGCCGCCGGGCGCCAUGCCUGCAGGUCGACUCUAGAAAACAUG”, the binding signal in the assay with PUM1 PUF domain R3-CRC was 2.51 log2 enrichment (interaction score); with PUM1 PUF domain R4-VPS, 1.66 log2 enrichment (interaction score); with PUM1 PUF domain R8-NWR, 2.23 log2 enrichment (interaction score); in the assay with PUM1 PUF domain R6-LWK, 5.88 log2 enrichment (interaction score); with PUM1 PUF domain R6-VWS it was 2.66 log2 enrichment (interaction score); with PUM1 PUF domain R4-SNS it was 2.68 log2 enrichment (interaction score).
